High-throughput results: PubChem BioAssay, The Scripps Research Institute Molecular Screening Center
PREPL inh – inhibits the human prolyl oligopeptidase-like enzyme; Q4J6C6; recombinant PREPL, fluorescence polarization activity-based probe; inhibition, % at 5.96 µM; hit rate 0.68% among 320,000; in the data active means inhibition above about 43%;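 further: 0% = enzyme with DMSO and 100% = wells lacking enzyme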
Target sequence (Q4J6C6 whole entry, looked up): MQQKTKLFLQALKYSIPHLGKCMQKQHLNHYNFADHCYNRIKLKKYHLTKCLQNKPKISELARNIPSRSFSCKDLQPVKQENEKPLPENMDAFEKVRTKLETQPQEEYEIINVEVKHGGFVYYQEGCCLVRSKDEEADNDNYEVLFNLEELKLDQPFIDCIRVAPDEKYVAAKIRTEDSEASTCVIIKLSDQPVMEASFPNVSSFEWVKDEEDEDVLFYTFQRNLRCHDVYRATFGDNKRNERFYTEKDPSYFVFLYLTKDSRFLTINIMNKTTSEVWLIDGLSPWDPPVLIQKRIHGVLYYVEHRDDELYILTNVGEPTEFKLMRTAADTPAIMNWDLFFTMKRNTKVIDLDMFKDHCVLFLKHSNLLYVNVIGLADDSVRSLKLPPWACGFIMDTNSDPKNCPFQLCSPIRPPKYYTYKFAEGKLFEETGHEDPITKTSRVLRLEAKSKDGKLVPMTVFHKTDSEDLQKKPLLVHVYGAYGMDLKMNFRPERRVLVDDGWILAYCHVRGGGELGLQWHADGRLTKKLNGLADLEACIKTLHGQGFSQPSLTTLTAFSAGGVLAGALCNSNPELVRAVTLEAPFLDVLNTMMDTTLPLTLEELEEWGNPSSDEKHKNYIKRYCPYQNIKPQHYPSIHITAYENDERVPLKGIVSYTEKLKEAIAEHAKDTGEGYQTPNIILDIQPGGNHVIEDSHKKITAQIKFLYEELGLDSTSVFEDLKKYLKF
LYPLA1 inh – blocks human lysophospholipase 1, a PME1 counter-screen. O75608. recombinant LYPLA1, FP-Rh probe fluorescence polarization. inhibition, % at 5.9 µM. hit rate 0.16% among 320,000. AID 2174;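 active means inhibition above the mean of all tested compounds plus 3 SD, set per campaign, cut at about 14% in these data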;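 further: inhibitors block serine hydrolase probe labeling of LYPLA1 so polarization falls; 0% = enzyme with DMSO and 100% = wells lacking LYPLA1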
PME-1 primary – blocks human protein phosphatase methylesterase 1; AID 2130; inhibition, % at 5.9 µM; recombinant PME-1, FP-Rh probe fluorescence polarization; Q9Y570; hit rate 0.53% among 320,000;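 active means inhibition above the campaign mean of all compounds plus 3 SD, cut at about 26% in these data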;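 further: competitive labeling of PME-1 active site by serine hydrolase directed probe; 0% = PME-1 with DMSO and 100% = wells lacking PME-1 enzyme; inhibitors block probe labeling so polarization falls and inhibition rises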
Fam108B counter – Fam108B inhibition, counter-screen for RBBP9 inhibitors. recombinant Fam108B, FP-Rh probe fluorescence polarization. inhibition, % at 9.51 µM. hit rate 0.33% among 300,000. AID 1947;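 active means inhibition above the screen mean inhibition plus 3 SD, computed separately per campaign, cut at about 18% in these data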;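 further: inhibitors lower polarization as less probe binds the enzyme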
LYPLA2 counter – blocks human lysophospholipase 2, a PME1 counter-screen | O95372 | recombinant LYPLA2, FP-Rh probe fluorescence polarization | inhibition, % at 5.9 µM | hit rate 0.38% among 320,000;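 active means inhibition above the screen-wide mean plus 3 SD, limit set per campaign, cut at about 26% in these data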;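 further: 0% = LYPLA2 with DMSO and 100% = wells lacking LYPLA2 enzyme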
LYPLA1 conf – LYPLA1 (human) inhibition, confirmation counter-screen; hit rate 69% among 480; shares compounds with LYPLA1 inh; AID 2233; inhibition, % at 5.9 µM; recombinant LYPLA1, FP-Rh probe fluorescence polarization;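 active means mean inhibition across replicates above the hit cutoff set in the primary screen, cut at about 15% in these data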;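 further: loss of FP-Rh probe labeling of LYPLA1 seen as lower polarization; 0% = LYPLA1 with DMSO and 100% = wells lacking LYPLA1 enzyme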
LYPLA2 conf – LYPLA2 (human) inhibition, confirmation counter-screen. shares compounds with LYPLA2 counter. recombinant LYPLA2, FP-Rh probe fluorescence polarization. inhibition, % at 5.9 µM. hit rate 72% among 1,100. AID 2232;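 active means mean inhibition across replicates above the hit cutoff set in the primary screen, cut at about 26% in these data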;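 further: blocked labeling of the enzyme by serine hydrolase FP-Rh probe lowers polarization; 0% = enzyme with DMSO and 100% = wells lacking LYPLA2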
LYPLA2 ABPP – blocks human acyl-protein thioesterase 2 in gel ABPP; shares compounds with LYPLA2 counter; rhLYPLA2 in mouse brain proteome, gel ABPP FP-Rh; inhibition, % at 20 µM; hit rate 30% among 150; AID 652029;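 active means inhibition of LYPLA2 enzyme probe labeling above about 50%, limit read from the data; inactive means inhibition below that limit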;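 further: loss of FP-Rh probe labeling of the LYPLA2 gel band measured as band density; 0% = DMSO only control band and 100% = blank gel background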
Active calls of the source: *; . = not tested or not shown. This is a sample that favours compounds with a hit; in the whole collection about 1.3% have one here.

SMILES | PREPL inh | LYPLA1 inh | PME-1 primary | Fam108B counter | LYPLA2 counter | LYPLA1 conf | LYPLA2 conf | others
COC(=O)c1c(C)[nH]c(O)c1C=Nc1ccc(Oc2ccccc2)cc1 | 0.0 | -1.5 | -0.4 | -2.3 | 1.2 | . | .
COc1ccc(CCN2CC(C(=O)NCC(=O)Nc3ccc(F)c(F)c3)CC2=O)cc1OC (stereo not drawn) | 3.4 | 0.1 | -6.5 | 8.0 | 1.2 | . | .
CSCCC(=O)NC1CCCN(CCc2ccccc2)C1 (stereo not drawn) | -8.4 | 0.4 | -2.7 | -0.7 | 3.6 | . | .
CCOc1ccc(S(=O)(=O)N2CCCC(C(=O)N3CCN(c4ccccc4)CC3)C2)cc1 (stereo not drawn) | -0.7 | 0.7 | -0.2 | 1.5 | 2.6 | . | .
CC(C)CCNC(=O)NC(=O)COC(=O)/C=C/c1cccc([N+](=O)[O-])c1 | 4.5 | 24.6* | 5.1 | -1.7 | 30.0* | 31.2* | 32.5*
CN(C)CCN1C(=O)C(O)=C(C(=O)c2cc3ccccc3o2)C1c1ccccn1 (stereo not drawn) | 25.8 | 2.7 | 6.6 | 0.6 | 3.0 | . | .
COc1ccc(-n2nc(C(=O)NCC(=O)N3CCN(Cc4ccccc4)CC3)c3ccccc3c2=O)c(OC)c1 | 4.8 | 35.6* | 2.2 | -0.2 | 78.7* | 39.3* | 80.6*
Clc1ccc(-c2nnc(C3CC3)o2)cc1 | 4.6 | 4.7 | 2.0 | 1.2 | 9.5 | . | .
COc1ccc(N2CCN(C(=O)C3CCC(Cn4c(=S)[nH]c5ccccc5c4=O)CC3)CC2)cc1 (stereo not drawn) | 5.1 | 39.8* | -4.3 | -1.3 | 83.1* | 43.1* | 84.1*
O=C(N1CCOCC1)n1nnc2ccccc21 | 4.4 | 91.1* | 1.9 | 1.8 | 46.9* | 94.1* | 51.5*
Cc1ccc(NC(=O)CS(=O)CC(=O)Nc2ccccc2-c2ccc(C)o2)cc1 (stereo not drawn) | 11.2 | 33.2* | 35.5* | 4.3 | 41.4* | 0.2 | -4.6
O=C(COc1ccccc1Cl)Nc1ccc(N2CCCC2)cc1 | 10.6 | 33.2* | 1.0 | -1.1 | 26.9* | 0.9 | -2.1
COc1ccc(C(=O)NC(=S)Nc2ccc(CN3CCOCC3)cc2)cc1Br | -13.5 | 15.1* | 2.3 | 1.9 | 43.7* | 21.8* | 47.3*
S=c1[nH]c(-c2ccccc2)cn1/N=C/c1ccccc1Br | 18.3 | -0.6 | 9.8 | 6.0 | -2.9 | . | .
COc1ncnc2sc(-c3ccccc3)cc12 | -15.9 | -8.8 | -0.3 | -0.7 | -5.5 | . | .
O=C(COc1ccc(Cl)cc1)N1CCN(c2ccc([N+](=O)[O-])c(N3CCOCC3)c2)CC1 | 29.5 | 67.8* | 2.6 | 3.1 | 32.0* | 75.3* | 28.7*
Cc1cc(N2CCOCC2)nc2ccc(NC(=O)CCC(=O)N3CCN(c4ccccc4)CC3)cc12 | 19.1 | 2.4 | 1.2 | -1.9 | 6.2 | . | .
Cc1cc(C)c2cc(C#N)c(SCC(=O)Nc3cc(C)on3)nc2c1 | 3.1 | -1.6 | 1.4 | 0.0 | -4.2 | . | .
COc1ccc(N2CCN(C(=O)CNC(=O)c3nn(-c4ccc(OC)cc4)c(=O)c4ccccc34)CC2)cc1 | 16.5 | 21.8* | 0.7 | -1.4 | 54.8* | 16.5* | 59.6* | LYPLA2 ABPP=43.0
CC1O[C@@H](O[C@H](C)CC[C@@H](C)O[C@H]2OC(C)[C@@H](O)C[C@H]2O)C(O)C[C@H]1O (stereo partly drawn) | 5.8 | -0.5 | 0.1 | -2.6 | -2.1 | . | .
COc1ccc(-c2csc(NC(=O)c3ccccc3F)n2)cc1 | 10.0 | -0.9 | -3.1 | -5.5 | 2.1 | . | .
COc1ccc(C(=O)NC(=S)Nc2ccc(N3CCOCC3)cc2)cc1Cl | -0.9 | 14.2* | 5.2 | -0.6 | 39.1* | 24.8* | 54.7*
Cc1cc(C(=O)Nc2ccccc2C(=O)O)c(C)o1 | 2.4 | -1.4 | -2.8 | -1.3 | 1.7 | . | .
CNc1c(NS(=O)(=O)c2cc(OC)ccc2OC)c(=O)oc2ccccc12 | 4.9 | -0.9 | -7.2 | -6.9 | -2.6 | . | .
COc1ccccc1NS(=O)(=O)c1ccc2c(c1)CCN2C(=O)CCC(=O)O | 0.0 | -2.3 | -3.1 | -6.9 | -3.5 | . | .
SMILES | PREPL inh | LYPLA1 inh | PME-1 primary | Fam108B counter | LYPLA2 counter | LYPLA1 conf | LYPLA2 conf | others
O=C(Nc1ccc2nc(-c3ccccn3)c(-c3ccccn3)nc2c1)N1CCOCC1 | 0.7 | 1.4 | 1.8 | 1.1 | -3.8 | . | .
NC(=O)c1cc([N+](=O)[O-])ccc1NCC1CCCCC1 | -4.9 | 24.5* | -7.2 | 7.2 | 42.7* | 30.6* | 37.3*
COCCN(C(=O)c1cccc(-n2cnnn2)c1)c1c(N)n(CC(C)C)c(=O)[nH]c1=O | 3.8 | -0.3 | -5.8 | 0.7 | -6.0 | . | .
O=C(/C=C/c1ccc(Br)cc1)N1CCN(c2cccc(C(F)(F)F)c2)CC1 | 6.9 | 46.3* | 0.2 | 1.1 | 77.9* | 48.8* | 62.9*
Fc1ccc(C(CNC(=S)NC2CCCCC2)N2CCOCC2)cc1 (stereo not drawn) | 4.6 | 0.4 | 3.4 | 1.0 | -2.8 | . | .
COCCOc1ccc(C(F)(F)F)cc1NC(=O)COC(=O)c1cc([N+](=O)[O-])ccc1N1CCOCC1 | 13.2 | -0.1 | 0.0 | -2.0 | 3.5 | . | .
COc1ccc(-n2nc(C(=O)NCC(=O)N3CCN(Cc4ccccc4)CC3)c3ccccc3c2=O)cc1OC | 15.6 | 20.2* | -5.2 | 5.1 | 37.6* | 45.0* | 63.6*
COC(=O)c1ccc2c(c1)SC1=C(CCCC1=O)N2 | 20.3 | 28.0* | 28.8* | 17.8 | 27.3* | 18.9* | 15.2
Oc1c(Cl)cc(Cl)cc1CNn1cnnc1 | -4.0 | -5.1 | -8.7 | -0.1 | -3.4 | . | .
CC(=O)c1ccc(OCc2cc(C(=O)N(C)CCOc3ccc(C)cc3)no2)cc1 | -21.8 | 20.3* | 1.4 | 0.6 | 26.1* | 22.7* | 9.4
O=C(c1ccco1)N1CCN(c2ncnc3c2nnn3Cc2ccccc2Cl)CC1 | -5.4 | 8.4 | 7.7 | 6.7 | 17.1 | . | .
CCC(=O)N1CCN(c2ccc(NC(=S)NC(=O)c3cccc([N+](=O)[O-])c3)cc2)CC1 | 18.4 | 39.0* | 0.2 | 4.8 | 58.0* | 32.5* | 54.9*
Cc1cccc(NC(=S)NNC(=O)c2cc3c(s2)CCC(C)C3)c1C (stereo not drawn) | 3.0 | -4.0 | 3.9 | -3.5 | -4.0 | . | .
O=C(C1CCC(Cn2c(=S)[nH]c3ccccc3c2=O)CC1)N1CCN(c2ccccc2)CC1 (stereo not drawn) | -39.5 | 35.5* | -10.8 | -5.5 | 53.0* | 45.2* | 52.3*
Cc1ccc(OCC(=O)N2CCN(C(=O)CCC3CCCC3)CC2)cc1 | 3.9 | 61.3* | -5.2 | -5.3 | 26.6* | 66.2* | 18.6
O=C(CCCc1ccccc1)N1CCN(c2ccc([N+](=O)[O-])cc2)CC1 | -15.2 | 32.9* | 3.5 | 2.8 | 38.7* | 41.1* | 54.0*
Cc1cc(Cl)ccc1OCCCC(=O)Nc1ccc(S(=O)(=O)Nc2ncccn2)cc1 | -17.0 | -5.2 | -5.4 | -2.0 | -3.5 | . | .
